Compounds with a hit are over-represented: about 3.7% of the library has one in this group of screens.
Tau fibril FP – blocks human tau fibril formation measured by polarization. P10636. K18 P301L tau heparin fibrillization, Alexa594 FP, 6 h. Potency, µM (top dose mostly 57.7 µM), actives largely listed as inhibitors. 280,000 tested, 0.39% active. AID 1468; note: nearly all actives have a fitted effect of over 55% in size
Target sequence (P10636 561-689 P618L limits assumed): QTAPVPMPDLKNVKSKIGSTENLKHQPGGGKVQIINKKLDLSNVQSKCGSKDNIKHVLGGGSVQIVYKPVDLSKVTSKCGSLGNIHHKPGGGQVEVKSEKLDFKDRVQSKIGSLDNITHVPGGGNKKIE
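Steps: dispense K18 P301L tau (15 uM plus 0.24 uM Alexa 594 tracer, final) in pH 7 sodium acetate; add compound; add heparin (20 uM final); incubate 6 hr, 37 C; add ThT (30 uM final); after 1 hr ambient, read FP.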
HttQ103 aggreg – mutant huntingtin aggregation inhibition; AID 1688; 220,000 tested, 1.1% active; Potency, µM (top dose mostly 46.1 µM), most hits filed as inhibitors; PC12 HttQ103-GFP aggregates, Acumen cytometry, 40 h; note: nearly all actives have a fitted effect of over 60% in size
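Inducible Q103 Huntingtin exon 1–GFP PC12 line, 1500 cells/well in phenol red free DMEM with 5% equine and 5% calf serum. Tebufenozide 100 nM induced expression; compounds titrated; aggregates quantified by cytometry.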
Tau fibril ThT – inhibitors of human tau fibril formation, thioflavin T binding. P10636. recombinant tau K18 P301L, heparin-induced fibrillization, ThT fluorescence. Potency, µM (doses to about 57.4 µM), hits mostly inhibitors. 270,000 tested, 2.1% active. AID 1460; note: nearly all actives have a fitted effect of over 55% in size
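Tau K18 P301L fragment (15 uM unlabeled plus 0.24 uM Alexa 594-labeled) in 100 mM sodium acetate pH 7 with compound, fibrillization induced by 20 uM heparin for 6 hr at 37 C. Thioflavin T (30 uM) added, fluorescence read after 1 hr (ex 450, em 510 nm).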
HTT ATP protect – Huntington cell model cytoprotection by ATP luminescence. PC12 HTT-Q103 induced, cytoprotection, ATP luminescence, 40 h. Potency, µM (doses to about 56.4 µM), usual class: activators. 230,000 tested, 0.14% active. AID 1471; note: nearly all actives have a fitted effect of over 45% in size
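Compounds added alongside 100 nM tebufenozide, which induces toxic Q103 huntingtin exon 1-GFP in stable PC12 cells; surviving cells quantified by luminescent ATP measurement. Medium: phenol red-free DMEM, 5% equine and 5% calf serum.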
Tau fluor counter – counter-screen for tau fibril formation inhibitors; Potency, µM (series often up to 57.7 µM); tau K18 P301L (four-repeat tau fragment) Alexa594 fluorescence, heparin fibrillization; 280,000 tested, 0.93% active; note: nearly all actives have a fitted effect of over 55% in size
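Human K18 P301L tau (15 uM unlabeled plus 0.24 uM Alexa 594-labeled, final) in 100 mM sodium acetate pH 7 was mixed with compound and 20 uM heparin and incubated 6 hr at 37 C.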
Of the large screens only hits and unclear results are named; the others gave an inactive call; [ ] = another dose, or the depositor's remark. Calls come from the whole dose curve; as a rule, active = well fitted curve in the direction sought with a large enough effect; inconclusive = small, poorly fitted or top-dose-only effect, or another doubt; inactive = no such curve, though single readings can be large; an effect the other way counts as inactive or inconclusive.

CC#CCN1c2ccccc2[C@]23C[C@@H](C(=O)OC)N(C(=O)COCc4ccccc4)C2=NC(C(=O)OC)=C(C(=O)OC)[C@H]13	none (no result: HttQ103 aggreg)
O=C(NCc1ccccn1)c1nn(-c2ccccc2Cl)nc1CO	none (no result: HttQ103 aggreg, HTT ATP protect)
CN(C)CC(O)Cn1c2ccc(Br)cc2c2cc(Br)ccc21 (stereo unspecified)	Tau fibril FP 25.1µM, Tau fluor counter inconclusive (no result: HttQ103 aggreg)
COc1ccccc1NC(=O)C1=C(C)Nc2nc(SCc3ccccc3)nn2C1c1cccs1 (stereo unspecified)	none (no result: HttQ103 aggreg, HTT ATP protect)
CC(=O)Oc1ccc(N2C(=O)C3C(C2=O)C(C(=O)c2ccc(Cl)cc2)N2CCCC32)cc1 (stereo unspecified)	Tau fibril FP inconclusive, Tau fibril ThT 35µM
O=C(/C(=C/O)N=Nc1ccccc1Cl)c1ccccc1	Tau fibril ThT 28µM
CCCCCCN1C=CC=C/C1=C\C=C(C#N)C#N	Tau fibril FP inconclusive, Tau fibril ThT 15.8µM, Tau fluor counter inconclusive
CC(=O)C1=C(C)NC(SCC(=O)c2ccc(Cl)cc2)=C(C#N)C1c1ccco1 (stereo unspecified)	Tau fibril ThT inconclusive, Tau fluor counter inconclusive
O=C1Nc2ccc(F)cc2C12Nc1ccccc1-c1nnc(SCc3ccccc3F)nc1O2 (stereo unspecified)	Tau fibril FP inconclusive, Tau fibril ThT 25µM, Tau fluor counter inconclusive
Cc1ccccc1S(=O)(=O)Cc1ccc(C(=O)N2CCN(c3cccc(C)c3C)CC2)o1	HttQ103 aggreg 13µM, Tau fibril ThT inconclusive
O=C(CSc1nnc(NC(=O)C2CCC2)s1)Nc1ccc(N2CCOCC2)cc1	Tau fibril ThT 6.3µM
COC(=O)c1ccc(OCCOc2ccccc2)cc1	Tau fibril ThT inconclusive
CC(=O)Nc1ccc(N2C(C(C)=O)=NN(c3ccc(Cl)cc3)C2c2sccc2C)cc1 (stereo unspecified)	HttQ103 aggreg inconclusive, Tau fibril ThT inconclusive, Tau fluor counter 28µM[quencher]
CCN(CC)c1ccc(C2Nc3cccc4cccc(c34)N2)c(O)c1	Tau fibril ThT 16µM, Tau fluor counter 14µM[quencher]
CC(C)CCn1nnnc1C(c1ccc(N(C)C)cc1)N1CCN(C(=O)c2ccco2)CC1 (stereo unspecified)	Tau fibril ThT inconclusive, Tau fluor counter inconclusive
COc1ccc(C(O)C2=CCCC2=O)cc1 (stereo unspecified)	HTT ATP protect inconclusive (no result: HttQ103 aggreg)
Cc1cc(NC(=O)c2ccc3c(c2)N(Cc2cccc(Cl)c2)C(=O)c2ccccc2S3(=O)=O)ccc1Br	Tau fibril FP inconclusive (no result: HttQ103 aggreg, HTT ATP protect)
CC1=C(C(=O)c2ccccc2)C(c2ccc(N3CCOCC3)cc2)NC(=O)N1 (stereo unspecified)	Tau fibril ThT 25µM
COc1cc(/C=N/NC(=S)NC2CC3CC2C2C=CCC32)ccc1O (stereo unspecified)	Tau fibril ThT inconclusive, Tau fluor counter 11µM[quencher]
CC1=C(C(=O)Nc2ccc(Cl)cc2)C(C(C)C)n2nc(SCc3ccc(Cl)cc3)nc2N1 (stereo unspecified)	Tau fibril FP inconclusive (no result: HttQ103 aggreg, HTT ATP protect)
COc1ccc(C(=O)Oc2c(CN3CCOCC3)cc(Cl)c3cccnc23)cc1	HttQ103 aggreg inconclusive
O=[N+]([O-])c1ccc(S(=O)(=O)N/N=C/c2ccco2)cc1	none
Cc1ccc(NC(=O)C(OC(=O)c2ccc(O)cc2)c2ccccc2)cc1Cl (stereo unspecified)	Tau fibril FP 28.2µM, Tau fluor counter inconclusive
COc1ccc(N2C(C(C)=O)=NN(c3ccccc3)C2c2cccs2)cc1 (stereo unspecified)	HttQ103 aggreg inconclusive, Tau fibril ThT inconclusive, Tau fluor counter inconclusive
O=C1NC(=Nc2ccccc2)S/C1=C/c1cccs1	none
C/C1=C2/[N-]C(C(CC(N)=O)[C@@]2(C)CCC(=O)NCC(C)OP(=O)([O-])O[C@H]2[C@@H](O)[C@@H](n3cnc4cc(C)c(C)cc43)O[C@@H]2CO)[C@]2(C)N=C(/C(C)=C3N=C(/C=C4N=C1C(CCC(N)=O)C\4(C)C)[C@@H](CCC(N)=O)[C@]\3(C)CC(N)=O)[C@@H](CCC(N)=O)[C@]2(C)CC(N)=O.CC(=O)O.[Co] (stereo partly specified)	none (no result: Tau fibril FP, Tau fibril ThT, Tau fluor counter)
Cc1cc(/C=N/n2cnnc2)c(C)n1-c1ccc(OCc2ccc(Cl)cc2Cl)cc1	HttQ103 aggreg 6.3µM, Tau fibril ThT inconclusive
Oc1ccc(Nc2nc(-c3ccc4ccccc4c3)cs2)cc1	Tau fibril FP inconclusive, Tau fibril ThT 5.01µM, Tau fluor counter 7.94µM[quencher]
COc1ccc2cc3[n+](cc2c1OC)CCc1cc2c(cc1-3)OCO2	HttQ103 aggreg inconclusive, Tau fibril ThT 18µM, HTT ATP protect inconclusive
CCOC(=O)c1nc2sc3c(c2c(=O)[nH]1)CCCC3	none
CC(C)=CCc1c(O)cc2oc(C)cc(=O)c2c1O	none (no result: HttQ103 aggreg)
COc1cc(NC(=O)Cn2cc(S(=O)(=O)N3CCC(C)CC3)c3ccccc3c2=O)cc(OC)c1OC	Tau fibril FP inconclusive, Tau fluor counter inconclusive (no result: HttQ103 aggreg, HTT ATP protect)
